EP2 modulator = EP2 receptor modulators, cAMP readout, primary screen, cell-based, HTRF cAMP, PGE2 stimulation | Prostaglandin E2 receptor EP2 subtype (Homo sapiens), P43116 | EP2-expressing cells, cAMP HTRF FRET, PGE2 co-stimulation | induction, % at 25 µM | hit rate 0.83% among 260,000;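 active means compounds whose cAMP rise, as percent of the full-agonist control response, exceeds 60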;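 further: rat C6 glioma line stably carrying human EP2 under a CMV promoter; the protocol text gives 20 µM as final concentration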
Wee1 degr inh = Wee1 degradation inhibitors, primary screen, cell-based, HeLa, Wee1K328M-luciferase, luminescence | HeLa Luc-Wee1K328M stability; 100% = proteasome inhibitor MG132 effect | hit rate 1.2% among 220,000 | reporter increase, % at 5 µM;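 active means activation above the mean of all tested compounds plus 3 SD, set per screening run, cut at about 8.8% in these data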;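 further: cells exposed to compound for 20 h before luminescence read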
Target sequence (P30291 whole entry K328M): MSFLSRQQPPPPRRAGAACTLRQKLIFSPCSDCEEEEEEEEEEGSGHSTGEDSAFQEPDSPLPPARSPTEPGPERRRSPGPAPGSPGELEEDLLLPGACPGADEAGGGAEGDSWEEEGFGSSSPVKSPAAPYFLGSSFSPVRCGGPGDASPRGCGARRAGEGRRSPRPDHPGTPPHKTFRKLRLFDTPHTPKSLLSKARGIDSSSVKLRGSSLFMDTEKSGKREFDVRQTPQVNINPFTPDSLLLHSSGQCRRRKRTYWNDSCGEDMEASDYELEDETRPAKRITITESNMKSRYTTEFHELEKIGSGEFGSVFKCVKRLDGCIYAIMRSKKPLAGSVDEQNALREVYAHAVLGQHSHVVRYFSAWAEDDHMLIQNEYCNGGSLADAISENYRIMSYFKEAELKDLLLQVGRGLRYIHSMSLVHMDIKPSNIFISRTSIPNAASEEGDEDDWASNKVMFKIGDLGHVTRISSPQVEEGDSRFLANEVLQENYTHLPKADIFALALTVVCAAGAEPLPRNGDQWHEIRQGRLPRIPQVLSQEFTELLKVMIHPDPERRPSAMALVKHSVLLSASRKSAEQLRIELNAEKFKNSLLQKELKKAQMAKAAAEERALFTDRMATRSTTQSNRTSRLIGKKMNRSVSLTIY
NCF1 inh = p47phox/p22phox peptide binding inhibitors, primary screen, biochemical, uHTS, NADPH oxidase regulatory subunit; Neutrophil cytosol factor 1 (Homo sapiens), P14598; fluorescence polarization, 2 h; inhibition, % at 24.7 µM; hit rate 0.53% among 220,000; AID 1274, 2008;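 active means inhibition above about 30%, limit read from the data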
Furin inh = human furin inhibitors, primary screen, biochemical, fluorescence intensity; purified furin, fluorogenic substrate cleavage; P09958; inhibition, % at 20 µM or 30 µM; hit rate 0.061% among 220,000; in the data active means inhibition above about 25%
EP2 antag = human EP2 receptor antagonists, primary screen, TR-FRET cAMP, C6 glioma cells; Prostaglandin E2 receptor EP2 subtype (Homo sapiens), P43116; hit rate 0.52% among 260,000; AID 1422, 2008; C6 glioma cells expressing human EP2; cells stimulated with saturating PGE2; inhibition, % at 25 µM;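 active means percent inhibition above 40 after rounding to a whole number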;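 further: rat C6 glioma host cells with rolipram phosphodiesterase inhibitor present; the protocol text gives 20 µM as final concentration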
HSV augment = enhancers of HSV replication in host cells, fold increase, host cell viability. HSV replication augmentation in cells. hit rate 0.005% among 220,000. maximum fold increase; in the data active means maximum fold increase above about 1.5; tested in PC3 cells
Each line names hits and unclear results; the compound was inactive in the other large screens; ! = not confirmed by another sample. Only some compounds are listed: those with a hit (about 2.8% of all), similar ones and a draw of the others.

C#CCOCCOCCOCCNc1nc(N2CCN(C(=O)C(Cc3cc4ccccc4[nH]3)n3cc(C(N)Cc4ccc(O)cc4)nn3)CC2)nc(N2CCN(C(=O)C(Cc3cc4ccccc4[nH]3)n3cc(C(N)Cc4ccc(O)cc4)nn3)CC2)n1 (centres undefined)	NCF1 inh 64.7 (no result: EP2 antag, HSV augment)
NS(=O)(=O)c1ccc(N=Nc2c(O)c(C(=O)O)cc3ccccc23)cc1	EP2 antag 50!
O=C1CC(c2ccccc2)CC(O)=C1C=Nc1cccc(Cl)c1 (centres undefined)	Wee1 degr inh 9.6
CCc1cc2cccc(C)c2nc1SCC(=O)Nc1ccc(OC)c(OC)c1	none (no result: Wee1 degr inh, NCF1 inh, Furin inh, HSV augment)
CCCCC1(CO)C(=O)N(c2ccccc2)N(c2ccccc2)C1=O	none
OC(CN1CCC(O)(c2ccc(F)cc2)CC1)c1ccc(Cl)cc1 (centres undefined)	none (no result: Wee1 degr inh, NCF1 inh, Furin inh, HSV augment)
Cc1ccc(-c2nnc(NC(=O)C3CCC3)s2)cc1	none (no result: Wee1 degr inh, NCF1 inh, Furin inh, HSV augment)
CC(C)n1nnnc1C(c1ccccc1F)N1CCN(C)CC1 (centres undefined)	none (no result: Wee1 degr inh, NCF1 inh, Furin inh, HSV augment)
CC(=O)Nc1cc(-c2ccc(Cl)cc2)nn1-c1ccccc1	Furin inh 28
Nc1nc(Nc2ccccc2F)nc(NCc2ccccc2)c1[N+](=O)[O-]	EP2 modulator 76, Wee1 degr inh 9.6
CCOc1cccc(/C(O)=C2/C(=O)C(=O)N(CCN(C)C)C2c2ccc(C)o2)c1 (centres undefined)	none (no result: Wee1 degr inh, NCF1 inh, Furin inh, HSV augment)
Cc1ccc(C(=O)COC(=O)c2ccc3c(c2)C(=O)N(c2cccc4ncccc24)C3=O)cc1	NCF1 inh 84
CN[C@@H]1[C@H](OC2[C@H](O[C@H]3[C@H](O)[C@@H](O)[C@H](N=C(N)N)[C@@H](O)[C@@H]3N=C(N)N)O[C@@H](C)[C@]2(O)C=O)O[C@@H](CO)[C@H](O)[C@H]1O (some centres undefined)	none (no result: Wee1 degr inh, NCF1 inh, Furin inh, HSV augment)
Brc1csc(/C=N/Nc2nc3ccccc3s2)c1	Wee1 degr inh 8.9
C#CCOCCOCCOCCNc1nc(N2CCN(C(=O)[C@H]([C@@H](C)CC)n3cc([C@@H](N)Cc4ccc(O)cc4)nn3)CC2)nc(N2CCN(C(=O)[C@H](Cc3cc4ccccc4[nH]3)n3cc([C@@H](N)C(C)CC)nn3)CC2)n1 (some centres undefined)	none (no result: EP2 antag, HSV augment)
Cc1ccc(OCC(=O)Nc2ccc(N3CCN(C(=O)C(C)C)CC3)c(Cl)c2)cc1	none (no result: Wee1 degr inh, NCF1 inh, Furin inh, HSV augment)
CCCCCN(C(=O)NC(=O)NCCCC)S(C)(=O)=O	none
CN(C)c1cccc(/C=C(\C#N)c2ccccc2)c1	Wee1 degr inh 10.0
C#CCOCCOCCOCCNc1nc(N2CCN(C(=O)[C@H](Cc3cc4ccccc4[nH]3)n3cc([C@@H](N)Cc4ccc(O)cc4)nn3)CC2)nc(N2CCN(C(=O)[C@H](Cc3cc4ccccc4[nH]3)n3cc([C@@H](N)CC(C)C)nn3)CC2)n1	NCF1 inh 73.4 (no result: Wee1 degr inh, EP2 antag, HSV augment)
CCOC(=O)c1c(-c2ccccc2)oc2ccc(OC(C)C(=O)O)cc12 (centres undefined)	none
Cc1cccc(NC(=O)CN2C(=O)N/C(=C/c3cc(C)n(-c4ccncc4)c3C)C2=O)c1	NCF1 inh 45.6
CC(=O)c1cccc(NC(=O)COc2ccc(S(=O)(=O)N3CCCC3)cc2)c1	none (no result: Wee1 degr inh, NCF1 inh, Furin inh, HSV augment)
CCC(=O)NC1=C(Cl)C(=O)C(NC(=O)CC)=C(Cl)C1=O	NCF1 inh 50, EP2 antag 117
CC1(C)CC(=O)C2=C(C1)OC(N)=C(C#N)C2c1cc2c(cc1Br)OCO2 (centres undefined)	none (no result: Wee1 degr inh, NCF1 inh, Furin inh, HSV augment)
CCOc1ccc(C(=O)Nc2ccc(N3CCN(C)CC3)cc2)cc1Br	Furin inh 26.0
COc1cc(/C=C2/C(=O)NN(c3cccc(C)c3)C2=O)cc([N+](=O)[O-])c1O	none
COc1ccccc1/C=C/C(=O)c1cc(Br)ccc1OC(=O)c1ccco1	Wee1 degr inh 13 (no result: EP2 modulator, NCF1 inh, EP2 antag, HSV augment)
Cc1cc(-c2cnc(C)nc2C2CCN(CC(=O)N3CCCC3)CC2)on1	none (no result: Wee1 degr inh, NCF1 inh, Furin inh, EP2 antag, HSV augment)
CCCNC(=S)N1CCC(NC(=O)C2CCCCC2)CC1	Wee1 degr inh 10
NS(=O)(=O)c1ccccc1	Wee1 degr inh 14.3
O=C(C1CCCN(Cc2ccccc2Br)C1)N1CCCCC1 (centres undefined)	Wee1 degr inh 11
CCS(=O)(=O)Nc1ccc(-c2nc3cccnc3s2)cc1	none
O=C(CSc1nnnn1Cc1ccccc1)Nc1ccccc1	Wee1 degr inh 9.3
CCOC(=O)Cc1c(C)nc2c(-c3cccc(Br)c3)cnn2c1C	Wee1 degr inh 10
Cc1cc(C)c2nc3sc4c(SCC(=O)NCc5cccs5)ncnc4c3cc2c1	none (no result: Wee1 degr inh, NCF1 inh, Furin inh, HSV augment)
Cc1cccnc1NC(=S)NC(=O)c1cccs1	Wee1 degr inh 12.6
CCn1c(Cc2c(C)[nH]c3ccccc23)nnc1SCC(=O)NCc1ccccc1	NCF1 inh 41
COCCNC(=O)CN1C(=O)C(C(C)C)Oc2ccccc21 (centres undefined)	none (no result: Wee1 degr inh, NCF1 inh, Furin inh, HSV augment)
